Assay outcomes as filed in PubChem BioAssay.
Hits are enriched below; roughly 3.7% of the tested compounds scored in any of these assays.
PfHsp90 set2: growth inhibition of yeast expressing Plasmodium Hsp90. S. cerevisiae expressing PfHsp90, BacTiter-Glo ATP, 48 h; yeast lacking PDR1 and PDR3 efflux regulators. inhibition, % at 9.4 µM. 0.32% of 310,000 active. AID 504621;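 active means every replicate shows inhibition above about 80%, whatever the replicate mean, limit read from the data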;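 further: 0% = DMSO neutral controls and 100% = 20 µM radicicol positive controls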
NLRP3 yeast inh: NALP3 inhibition in yeast; Yeast reconstituted NLRP3/ASC/caspase-1, beta-gal luminescence, 24 h; inhibition, % at 10 µM; 0.39% of 330,000 active; AID 2825;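 active means inhibition of 50% or more; inactive means inhibition below 50%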;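 further: plate controls were induced DMSO wells for no effect and uninduced yeast grown without galactose for full effect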
tim10-1 inh: growth inhibitors of tim10-1 mutant yeast. S. cerevisiae tim10-1 ts strain growth, BacTiter-Glo, 24 h. inhibition, % at 20 µM. 2.2% of 330,000 active;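 active means inhibition of at least 40%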;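 further: mutant grown at 25 °C; 0% = DMSO wells with yeast and 100% = wells holding no yeast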
TIM10 inh: growth inhibitors of TIM10 yeast strain | S. cerevisiae TIM10 strain growth, BacTiter-Glo luminescence, 24 h | inhibition, % at 10 µM | 1.4% of 330,000 active | AID 463195;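 active means inhibition of 40% or more at the single tested concentration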;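 further: wild-type TIM10 isogenic control strain grown at permissive 25 °C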
tim23-1 inh: inhibits growth of tim23-1 mutant yeast. AID 463212. S. cerevisiae tim23-1 growth, BacTiter-Glo luminescence, 24 h. inhibition, % at 20 µM. 1.3% of 330,000 active;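 active means growth inhibition of the mutant yeast at or above 50%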;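 further: temperature-sensitive mutant grown at 25 °C; plate controls were DMSO-treated mutant yeast for no effect and medium wells lacking yeast for full effect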
tim10-1 confirm: tim10-1 yeast growth inhibition, confirmed. S. cerevisiae tim10-1 ts strain growth, BacTiter-Glo, 24 h. 56% of 7,400 active. inhibition, % at 20 µM. shares compounds with tim10-1 inh;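 active means inhibition of yeast growth at or above a set limit in either of two repeat tests at 20 µM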;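 further: tim10-1 mutant grown at permissive 25 °C to find synthetic lethal compounds; 0% = DMSO yeast wells and 100% = medium wells without yeast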
Numbers without * were called inactive; . = no result shown.

SMILES | PfHsp90 set2 | NLRP3 yeast inh | tim10-1 inh | TIM10 inh | tim23-1 inh | tim10-1 confirm
C=CC[C@@H](CC(=O)N[C@H](CO)Cc1ccccc1)C(=O)N[C@@H](COC(=O)[C@@H](CC=C)CC(=O)OC(C)(C)C)Cc1ccccc1 | 9 | 14 | 15 | 5 | 12 | .
CCOC(=O)c1cnc(Nc2nc3ccccc3o2)nc1CSc1nnc(C)s1 | -19 | 9 | 50* | 10 | 11 | 16
CCOC(=O)C1=NN(C(=O)c2ccc(OC)cc2)C(O)(c2ccc(Cl)cc2)C1 (stereo not given) | 6 | 7 | 28 | 20 | 39 | .
CC1CCCC(NC(=O)CN(C)CC(=O)Nc2cccc(F)c2)C1C (stereo not given) | -7 | 4 | 11 | -3 | 6 | .
N/C(=N\OC(=O)CCC1CCCC1)c1ccccc1 | 7 | 12 | 52* | 35 | 46 | 44*
Cc1sc2ncnc(SCC(=O)N3c4ccccc4Sc4ccc(Cl)cc43)c2c1C | -7 | 7 | 22 | 6 | 19 | .
COc1nnc(-c2ccc(C)c(S(N)(=O)=O)c2)c2ccccc12 | -2 | 5 | -1 | -2 | 1 | .
Cc1ccsc1C(=O)Nc1cccc(-n2cnnn2)c1 | 15 | 4 | 13 | 9 | 3 | .
CN1C(=O)C(O)(CC(=O)/C=C\c2ccc3c(c2)OCO3)c2ccccc21 (stereo not given) | 12 | 16 | 42* | 35 | 40 | 28
CN(C)CCCN(C(=O)c1ccc2c(c1)CCCC2)c1nc2cc3c(cc2s1)OCO3 | 18 | 44 | 42* | 17 | 17 | 25
CCCOC(=O)c1ccc(NC(=O)c2c(Cl)ccc(Cl)c2OC)cc1 | -55 | 13 | 48* | 15 | 45 | 32*
Cc1ccc(NC(=O)C(=O)c2ccc(C)cc2)cc1 | -7 | 28 | -13 | 16 | 12 | .
Cc1ccc(S(=O)(=O)c2ccsc2NC(=O)c2ccccc2)cc1 | 22 | . | . | . | . | .
COc1ccc(OC)c(C(=O)COC(=O)c2cc(C)oc2C)c1 | -6 | 23 | 23 | 26 | 16 | .
COc1ccccc1CC(=O)NCc1ccc2c(c1)OCO2 | . | 3 | 7 | -15 | 8 | .
O=C1/C(=C\c2cccc(O)c2)SC(=S)N1Cc1ccccc1 | 10 | 22 | -19 | 24 | 50 | .
Cc1cc(C)n(S(=O)(=O)c2ccc(C(C)(C)C)cc2)n1 | . | -9 | 43* | 0 | 28 | 38*
C/C(=N\OCc1ccc(C#N)cc1)c1ccc(S(=O)(=O)N(C)C)cc1 | -4 | 9 | 42* | 10 | 33 | 41*
Cn1ncc2c(Nc3ccc(O)cc3)nc(Cl)nc21 | -8 | 8 | -21 | 8 | 15 | .
Cn1c(N)c(C(=O)COC(=O)C2CCC(C(C)(C)C)CC2)c(=O)n(C)c1=O (stereo not given) | . | 11 | 42* | 10 | 19 | 26
COc1cccc(NC(=O)N2CCc3ccccc3C2)c1 | -1 | 17 | 11 | 7 | 18 | .
O=C(NNC(=S)NC(=O)C12CC3CC(CC(C3)C1)C2)c1ccncc1 | 62 | 31 | 60* | 26 | 11 | -16
C=C(C)c1cccc(C(C)(C)NC(=O)Nc2ccc(C(C)=O)cc2)c1 | 9 | 14 | 43* | 14 | 34 | 22
COc1ccc(OC)c(C2=NOC(C(=O)Nc3cccc(C(C)=O)c3)C2)c1 (stereo not given) | 24 | 13 | 25 | 2 | 25 | .
O=C(c1cc(-c2ccc(O)cc2)on1)N1CCN(c2ccccc2)CC1 | -6 | 16 | 28 | 21 | 42 | .
SMILES | PfHsp90 set2 | NLRP3 yeast inh | tim10-1 inh | TIM10 inh | tim23-1 inh | tim10-1 confirm
O=C(C=Cc1cccnc1)c1ccccc1 | -5 | . | . | . | . | .
CC(=O)c1c(-c2ccccc2)c2cc([N+](=O)[O-])ccc2[nH]c1=O | 14 | 4 | -9 | 6 | 4 | .
Clc1ccc2ccc3cccnc3c2n1 | 43 | 17 | -28 | 12 | 15 | .
CN1CCN(S(=O)(=O)c2ccc(NC(=O)c3ccccc3Cl)cc2)CC1 | -4 | 10 | -14 | -6 | 6 | .
CC(C)(C)NC(=O)C12CC3CC(CC(Cl)(C3)C1)C2 | 6 | 16 | 14 | 12 | 15 | .
Cc1ncc(COCc2ccccc2)c(CO)c1OCc1ccccc1 | -16 | . | . | . | . | .
Cc1ccc(N=C2C(=O)Nc3ccc(Br)cc32)cc1 | 19 | 11 | 48* | 6 | 33 | 8
Cc1ccc(C2C(C#N)=C(N)Oc3n[nH]c(-c4cccs4)c32)s1 (stereo not given) | -1 | 14 | 46* | 37 | 43 | 31
COc1ccc(C(=O)/C(=C/O)N=Nc2ccc(F)cc2)cc1 | 1 | 3 | 45* | 22 | 32 | 9
CC(C)NC(=S)N/N=C1\CCCCc2ccccc21 | -12 | -11 | 57* | 34 | 35 | 38*
CCC(C)(C)c1ccc(Oc2cccc(C(=O)O)c2)cc1 | 1 | 15 | 97* | -2 | 22 | 21
Cc1cc(-c2ccccc2)nc(N/N=C/c2ccccc2)n1 | -22 | 42 | 41* | 37 | 37 | 18
CCc1ccc(NC2=NCC(=O)N2c2ccc3c(c2)OCCO3)cc1 | 15 | 0 | 42* | -7 | 19 | 16
COc1ccc(-c2cc(C(=O)N3CCCCCC3)c3ccccc3n2)cc1 | 3 | 23 | 52* | 19 | 46 | 13
COc1ccc(OCCCC(=O)ON=C(N)c2ccccc2C)cc1 | -26 | 7 | 44* | 39 | 39 | 56*
Cc1cccc(NC(=O)COc2coc(CN3CCc4ccccc4C3)cc2=O)c1 | -4 | 13 | 29 | 10 | 17 | .
Clc1ccc(Cn2c(-c3cccnc3Cl)nc3ccccc32)c(Cl)c1 | 10 | 2 | 42* | 22 | 22 | 12
N/C(=N\OC(=O)CC1CCCCC1)c1ccc(Br)cc1 | 18 | 23 | 33 | 19 | 13 | .
Cn1nccc1C(=O)Nc1sc2c(c1C#N)CCCC2 | -8 | 20 | 21 | 10 | 26 | .
O=C(Nc1cccc(O)c1)c1cccc(NC(=O)c2cccs2)c1 | -24 | 17 | -16 | 16 | 1 | .
Cc1c(C(=O)OC(C)C)sc(NC(=O)c2cnccn2)c1C(=O)OC(C)C | 1 | . | . | . | . | .
CC(C)(Sc1ccc(CCN(CCCCC2CCCCC2)C(=O)NC2CCCCC2)cc1)C(=O)O | 5 | 18 | 1 | 8 | 21 | .
CCOc1cc(N2CCOCC2)c(OCC)cc1NC(=O)COC(=O)CCOc1ccc(C)cc1 | -1 | 4 | 41* | 39 | 45 | 29*
Cn1ncc2c(Nc3ccc(Br)cc3)nc(Nc3ccc(Br)cc3)nc21 | -21 | 16 | 57* | 33 | 41 | 28*
NS(=O)(=O)c1ccc(NC(=O)CCC2CCCCC2)cc1 | -1 | 0 | 16 | 21 | 18 | .
